Each structure is given as a SMILES string. Inconclusive results are not listed. Active and inactive are the calls of the source. Calls follow the shape of the dose curve; as a rule, active = well fitted curve in the direction sought with a large enough effect; inconclusive = small, poorly fitted or top-dose-only effect, or another doubt; inactive = no such curve, though single readings can be large; an effect the other way counts as inactive or inconclusive.
Also: nearly all actives have a fitted effect of over 35% in size.
Potency is read from the fitted curve at half-maximal effect.

One test is described as follows: Quantitative High-Throughput drug screen in 47 multiple myeloma cell lines against the NCATS MIPE library collection: KHM11_PLB cell viability assay (AID 1918962).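 As to viability, % of DMSO control: 0% = media only wells and 100% = DMSO treated cells.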 To be noted: KHM11 myeloma cell viability, CellTiter-Glo ATP luminescence, 48 h; series mostly up to 45.8 µM; viability, % of DMSO control: at the top concentration. Put shortly: (§1)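 Approved and investigational drugs from MIPE 4.0 were added by pin tool to 500 cells per well. After 48 hours at 37C, ATP-based CellTiter-Glo luminescence indicated remaining viability.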
In general terms: Cellular ATP, detected with luciferase, serves as a proxy for viable cell number.
As to `Cc1cccc2c1CC[C@H](CN1CCC(c3c(Cl)cccc3Cl)CC1)C[C@@H]2O`, the Potency is 20.9 µM (active).
The same measure, in the same setting: to `CC(=O)Nc1cccc(-n2c(=O)n(C3CC3)c(=O)c3c(Nc4ccc(I)cc4F)n(C)c(=O)c(C)c32)c1` belongs 0.0059 µM (active).
On the same count and under the same terms, with `C[C@@H](NC(=O)c1ncnc(N)c1Cl)c1ncc(C(=O)Nc2cc(C(F)(F)F)c(Cl)cn2)s1` the figure was 5.26 µM (active).
Regarding `CN(C)CCOc1cc(-c2cn[nH]c2)ccc1NC(=O)C1COc2ccccc2O1` (stereo not given), the “viability, % of DMSO control” value was 104% (inactive).
Regarding `Cc1c(C(=O)Nc2ccc(N3C[C@@H](C)O[C@@H](C)C3)nc2)cccc1-c1ccc(OC(F)(F)F)cc1`, the Potency is 6.62 µM (active).
As to `O=C(CC12CC3CC(CC(C3)C1)C2)Nc1cccc2nc(NCCNCCO)ccc12`, the Potency is 5.26 µM (active).
Take `COC(=O)N1CCN(Cc2cccc(NC(=O)Nc3ccc(C)nc3)c2F)CC1`: the “viability, % of DMSO control” value was 88.7% (inactive).
On to `CCN1CCC(n2cc(CNc3cc(Cl)c4ncc(C#N)c(Nc5ccc(F)c(Cl)c5)c4c3)nn2)CC1`, for which the Potency was 16.6 µM (active).
In the case of `CN(C)c1nc(Cc2ccc(NC(=O)c3ccc(C(F)(F)F)cc3)cc2)nc(N(C)C)c1CC(=O)O`, the “viability, % of DMSO control” value is 128% (inactive).
`CC(C)CNc1ccnc(NCc2csc(-c3ccccc3)n2)n1`: the Potency is 9.35 µM (active).
In the case of `CNC1CCC(N(Cc2cccc(-c3ccncc3)c2)C(=O)c2sc3ccccc3c2Cl)CC1` (stereo not given), the Potency is 8.33 µM (active).
As to `CCN1C[C@H](C)n2c(c(O)c3c(=O)n(Cc4ccc(F)c(Cl)c4)nc(C(=O)NC)c32)C1=O`, the “viability, % of DMSO control” value was 107% (inactive).
Consider `CCc1cccc(CC)c1NC(=O)N1Cc2[nH]nc(NC(=O)c3ccc(N4CCN(C)CC4)cc3)c2C1`, for which the Potency was 16.6 µM (active).
Regarding `CCCCC(F)(F)[C@@]1(O)CC[C@H]2[C@H](CC(=O)[C@@H]2CCCCCCC(=O)O)O1`, the “viability, % of DMSO control” value was 116% (inactive).
As to `c1cc(OCCN2CCCCC2)cc(-c2n[nH]c3ccc(-c4ncn[nH]4)cc23)c1`, the Potency is 14.8 µM (active).
On the same count and under the same terms, to `CC1(COc2ccc3c(c2)ncn3-c2ccc3cccc(N4CCC(N)CC4)c3n2)COC1` belongs 0.0148 µM (active).
The same measure, in the same setting: with `CCNC(=O)c1noc(-c2cc(C(C)C)c(O)cc2O)c1-c1ccc(CN2CCOCC2)cc1` the figure was 0.0833 µM (active); with `CC(C)(C)c1nc(-c2cccc(NS(=O)(=O)c3c(F)cccc3F)c2F)c(-c2ccnc(N)n2)s1`, 5.9 µM (active); with `Nc1ncnc2c1c(-c1cccc(OCc3ccccc3)c1)cn2C1CC(CN2CCC2)C1` (stereo not given), 16.6 µM (active).
Regarding `COc1ccc(CCC(=O)Nc2nc3ccc(Cl)cc3s2)cc1OC`, the “viability, % of DMSO control” value is 81.6% (inactive).

A further test is described as follows: Quantitative High-Throughput drug screen in 47 multiple myeloma cell lines against the NCATS MIPE library collection: JIM3_ECACC cell viability assay (AID 1918963;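 as to viability, percent of control: 100% = DMSO-only wells and 0% = media-only wells without cells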). To be noted: JIM3 myeloma viability, CellTiter-Glo ATP, 48 h; series mostly up to 45.8 µM; viability, percent of control: at the top concentration. Put shortly: as §1
With `Cc1ccc2c(c1)c1c(n2CCc2ccc(C)nc2)CCN(C)C1`, the “viability, percent of control” value is 94.5% (inactive).
In the case of `CCCCn1c(=O)n(Cc2ccccc2F)c(=O)c2[nH]c(Cc3ccc(NC(C)=O)cc3)nc21`, the Potency is 23.5 µM (active).
The same measure, in the same setting: with `CC(=O)Nc1cccc(-n2c(=O)n(C3CC3)c(=O)c3c(Nc4ccc(I)cc4F)n(C)c(=O)c(C)c32)c1` the figure was 0.187 µM (active); with `C[C@@H](NC(=O)c1ncnc(N)c1Cl)c1ncc(C(=O)Nc2cc(C(F)(F)F)c(Cl)cn2)s1`, 13.2 µM (active).
Regarding `CN(C)CCOc1cc(-c2cn[nH]c2)ccc1NC(=O)C1COc2ccccc2O1` (stereo not given), the Potency is 18.7 µM (active).
In the case of `Cn1c(=O)c(-c2c(Cl)cccc2Cl)cc2cnc(Nc3cccc(C(=O)O)c3)nc21`, the “viability, percent of control” value is 135% (inactive).
On to `O=C(Nc1cccc(C(F)(F)F)c1)Nc1cc(S(=O)(=O)NC2CC2)ccc1-c1ccsc1`, for which the Potency is 23.5 µM (active).
On the same count and under the same terms, to `O=C(CC12CC3CC(CC(C3)C1)C2)Nc1cccc2nc(NCCNCCO)ccc12` belongs 9.35 µM (active).
For `CS(=O)(=O)c1ccc(C2=C(c3ccccc3)C(=O)OC2)cc1`, the “viability, percent of control” value is 108% (inactive).
Take `CCN1CCC(n2cc(CNc3cc(Cl)c4ncc(C#N)c(Nc5ccc(F)c(Cl)c5)c4c3)nn2)CC1`: the Potency was 14.8 µM (active).
For `Cc1cnc(-c2cc(N3CCN(C(=O)CCS(C)(=O)=O)CC3)ncc2Cl)c(C)c1`, the “viability, percent of control” value is 106% (inactive).
Same read-out and setting: with `CN(C)c1nc(Cc2ccc(NC(=O)c3ccc(C(F)(F)F)cc3)cc2)nc(N(C)C)c1CC(=O)O` the figure was 119% (inactive); with `COc1nccc(-c2c(-c3ccc(F)cc3)ncn2C2CCC(O)CC2)n1` (stereo not given), 94.5% (inactive); with `Cc1ccccc1C(C(=O)NC1CCCCC1)N(C(=O)CNc1ccc(C#N)cc1)c1cccc(F)c1` (stereo not given), 108% (inactive).
Take `C[C@H](c1ccc(F)cc1CCCC(=O)O)N(c1cc(F)ccc1F)S(=O)(=O)c1ccc(Cl)cc1`: the Potency is 26.4 µM (active).
Still for that read-out and setting: to `CC(C)CNc1ccnc(NCc2csc(-c3ccccc3)n2)n1` belongs 5.26 µM (active).
The same measure, in the same setting: with `CNC1CCC(N(Cc2cccc(-c3ccncc3)c2)C(=O)c2sc3ccccc3c2Cl)CC1` (stereo not given) the figure was 10.5 µM (active).
Turning to `CCN1C[C@H](C)n2c(c(O)c3c(=O)n(Cc4ccc(F)c(Cl)c4)nc(C(=O)NC)c32)C1=O`, the “viability, percent of control” value is 113% (inactive).
The same measure, in the same setting: to `CCCCC(F)(F)[C@@]1(O)CC[C@H]2[C@H](CC(=O)[C@@H]2CCCCCCC(=O)O)O1` belongs 118% (inactive).
Turning to `c1cc(OCCN2CCCCC2)cc(-c2n[nH]c3ccc(-c4ncn[nH]4)cc23)c1`, the Potency was 18.7 µM (active).
In the case of `CC1(COc2ccc3c(c2)ncn3-c2ccc3cccc(N4CCC(N)CC4)c3n2)COC1`, the Potency is 0.0118 µM (active).
Still for that read-out and setting: with `CCNC(=O)c1noc(-c2cc(C(C)C)c(O)cc2O)c1-c1ccc(CN2CCOCC2)cc1` the figure was 0.0743 µM (active).
Consider `COc1cc2ncnc(Nc3cc(Br)c(O)c(Br)c3)c2cc1OC`, for which the Potency is 0.935 µM (active).
With `Nc1ncnc2c1c(-c1cccc(OCc3ccccc3)c1)cn2C1CC(CN2CCC2)C1` (stereo not given), the Potency is 0.332 µM (active).
As to `COc1ccc(CCC(=O)Nc2nc3ccc(Cl)cc3s2)cc1OC`, the Potency was 14.8 µM (active).

These data come from PubChem BioAssay (NCATS).
